These results are taken from the supplement of paper PMC10037445.

Each structure is given as a SMILES string. In all, about 2,900 compounds were measured (“NF-kB SEAP reporter activity, fold change vs agonist alone”: median about 0.99, highest 2% from about 2.6 on). What follows is part of a selection rich in the highest values, with near analogues and random picks from the rest.

The test system of assay [1] is RAW-Dual. Briefly: NF-kB SEAP reporter activity, fold change vs agonist alone; higher = enhanced NF-kB activity. A digest of the protocol:
(§1)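 RAW-Dual macrophages (50,000 cells/well in DMEM, 384-well plates) received 50 nL of library stock by pin tool, then a PRR agonist 1 h later, and were kept at 37 °C, 5% CO2. After 20 hours, supernatant was read for IRF by QuantiLuc luminescence and for NF-κB by QuantiBlue absorbance at 620 nm. Reporter activity is fold change over agonist-alone wells. Cytotoxic wells had IncuCyte confluency below 70% of agonist controls in both mask sets.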

Assay [2] concerns RAW-Dual. As to the kind of experiment: NF-kB SEAP reporter activity, fold change vs agonist alone; cytotoxicity flag (confluency mask): not cytotoxic; higher = enhanced NF-kB activity. A digest of the protocol: as §1
Assay [3] deals with RAW-Dual. As to the kind of experiment: NF-kB SEAP reporter activity, fold change vs agonist alone; cytotoxicity flag (confluency mask): cytotoxic (confluency <70% of control); higher = enhanced NF-kB activity. A digest of the protocol:
as §1

[4] abbreviates: library stock concentration (final ~1000-fold dilution): 10 mM, cytotoxicity flag (confluency mask): not cytotoxic, agonist: Imiquimod (TLR7) […].
[5] abbreviates: library stock concentration (final ~1000-fold dilution): 10 mM, cytotoxicity flag (confluency mask): not cytotoxic, agonist: MPLA (TLR4) […].
Setting [6] is: agonist: ODN 1826 (TLR9) 0.5 ug/mL.
The mark [7] stands for this setting: agonist: Pam2CSK4 (TLR2/6) 0.1 ug/mL.
Setting [8] is: agonist: Pam3CSK4 (TLR2/1) 0.1 ug/mL.
Where [9] appears, read: library stock concentration (final ~1000-fold dilution): 10 mM, cytotoxicity flag (confluency mask): cytotoxic (confluency <70% of control), agonist: Imiquimod (TLR7) […].
Setting [10] is: library stock concentration (final ~1000-fold dilution): 10 mM, cytotoxicity flag (confluency mask): cytotoxic (confluency <70% of control), agonist: MPLA (TLR4) […].

With `Cl.Nc1ccc(N=Nc2ccccc2)c(N)n1`, the “NF-kB SEAP reporter activity” value in the assay on RAW-Dual [1] (setting [4]) is 1.1; in the assay on RAW-Dual [1] (setting [5]) it was 1.08.
In the case of `Cl.Nc1ccc(N=Nc2ccccc2)c(N)n1` (library stock concentration (final ~1000-fold dilution): 10 mM), the “NF-kB SEAP reporter activity” value was 1.22 in the assay with RAW-Dual [2] (agonist: LPS (TLR4) 0.1 ug/mL), 0.928 in the assay with RAW-Dual [2] (setting [6]), 1.09 with RAW-Dual [2] (setting [7]) and 0.933 in the assay on RAW-Dual [2] (setting [8]).
Regarding `Nc1nc(=O)n(C2CSC(CO)O2)cc1F` (configuration not stated) (library stock concentration (final ~1000-fold dilution): 10 mM), the “NF-kB SEAP reporter activity” value in the assay with RAW-Dual [2] (agonist: LPS (TLR4) 0.1 ug/mL) turned out to be 0.99; with RAW-Dual [2] (setting [6]), 1.1; in the assay with RAW-Dual [2] (setting [7]) it was 1.1; in the assay with RAW-Dual [2] (setting [8]) it was 1.13.
For the molecule `Nc1nc(=O)n(C2CSC(CO)O2)cc1F` (configuration not stated), the “NF-kB SEAP reporter activity” value with RAW-Dual [1] (setting [4]) came to 0.983; in the assay with RAW-Dual [1] (setting [5]) it was 1.14.
The like results for `CCC(C)SSc1ncc[nH]1` (configuration not stated) were, in that order, 1.51 and 1.85.
Consider `CCC(C)SSc1ncc[nH]1` (configuration not stated) (library stock concentration (final ~1000-fold dilution): 10 mM), for which the “NF-kB SEAP reporter activity” value in the assay with RAW-Dual [2] (agonist: LPS (TLR4) 0.1 ug/mL) is 4.74; with RAW-Dual [2] (setting [6]) it was 2.67; with RAW-Dual [2] (setting [7]), 1.44; in the assay on RAW-Dual [2] (setting [8]) it was 2.7.
As to `Cc1[nH]c(/C=C2\C(=O)Nc3ccc(S(=O)(=O)Cc4c(Cl)cccc4Cl)cc32)c(C)c1C(=O)N1CCCC1CN1CCCC1` (configuration not stated), the “NF-kB SEAP reporter activity” value in the assay on RAW-Dual [1] (setting [9]) turned out to be 2.04; in the assay on RAW-Dual [1] (setting [10]), 1.3.
Take `Cc1[nH]c(/C=C2\C(=O)Nc3ccc(S(=O)(=O)Cc4c(Cl)cccc4Cl)cc32)c(C)c1C(=O)N1CCCC1CN1CCCC1` (configuration not stated) (library stock concentration (final ~1000-fold dilution): 10 mM): the “NF-kB SEAP reporter activity” value with RAW-Dual [3] (agonist: LPS (TLR4) 0.1 ug/mL) is 0.658; in the assay with RAW-Dual [3] (setting [6]), 1.39; with RAW-Dual [3] (setting [7]) it was 0.551; in the assay on RAW-Dual [3] (setting [8]) it was 0.886.
As for `CC(C)Oc1ccc(C(=O)NC(CNC(=O)CN(C)C)Cc2ccc(-c3cn4cccc(C(C)O)c4n3)cc2)cc1Cl` (configuration not stated), the “NF-kB SEAP reporter activity” value was 1.37 with RAW-Dual [1] (setting [4]) and 1.39 with RAW-Dual [1] (setting [5]).
As for `CC(C)Oc1ccc(C(=O)NC(CNC(=O)CN(C)C)Cc2ccc(-c3cn4cccc(C(C)O)c4n3)cc2)cc1Cl` (configuration not stated) (library stock concentration (final ~1000-fold dilution): 10 mM), the “NF-kB SEAP reporter activity” value in the assay with RAW-Dual [2] (agonist: LPS (TLR4) 0.1 ug/mL) came to 0.934; in the assay on RAW-Dual [2] (setting [6]) it was 0.199; in the assay on RAW-Dual [2] (setting [7]), 1.02; with RAW-Dual [2] (setting [8]), 1.03.
On to `Nc1ncnc2c1c(I)cn2C1OC(CO)C(O)C1O` (configuration not stated), for which the “NF-kB SEAP reporter activity” value in the assay on RAW-Dual [1] (setting [9]) turned out to be 0.145; in the assay on RAW-Dual [1] (setting [10]) it was 0.26.
As for `Nc1ncnc2c1c(I)cn2C1OC(CO)C(O)C1O` (configuration not stated) (library stock concentration (final ~1000-fold dilution): 10 mM), the “NF-kB SEAP reporter activity” value in the assay with RAW-Dual [3] (agonist: LPS (TLR4) 0.1 ug/mL) came out at 0.213; in the assay on RAW-Dual [3] (setting [6]), 0.195; in the assay with RAW-Dual [3] (setting [7]), 0.0844; with RAW-Dual [3] (setting [8]) it was 0.123.
For the molecule `C=C1CCC(O)CC1=CC=C1CCCC2(C)C1CCC2C(C)CCCC(C)C` (configuration not stated) (library stock concentration (final ~1000-fold dilution): 1 mM), the “NF-kB SEAP reporter activity” value with RAW-Dual [2] (agonist: LPS (TLR4) 0.1 ug/mL) was found to be 0.593; in the assay with RAW-Dual [2] (setting [6]), 1.12; with RAW-Dual [2] (setting [7]), 1.12; with RAW-Dual [2] (setting [8]), 1.27.
For the molecule `C=C1CCC(O)CC1=CC=C1CCCC2(C)C1CCC2C(C)CCCC(C)C` (configuration not stated), the “NF-kB SEAP reporter activity” value in the assay with RAW-Dual [1] (library stock concentration (final ~1000-fold dilution): 1 mM, cytotoxicity flag (confluency mask): not cytotoxic, agonist: Imiquimod (TLR7) […]) came to 1.17; in the assay with RAW-Dual [1] (library stock concentration (final ~1000-fold dilution): 1 mM, cytotoxicity flag (confluency mask): not cytotoxic, agonist: MPLA (TLR4) […]), 0.651.
Regarding `O=C(O)CCN1C(=O)C(=Cc2ccc(-c3ccc([N+](=O)[O-])cc3)o2)SC1=S`, the “NF-kB SEAP reporter activity” value is 0.675 in the assay on RAW-Dual [1] (setting [4]) and 0.731 with RAW-Dual [1] (setting [5]).
Turning to `O=C(O)CCN1C(=O)C(=Cc2ccc(-c3ccc([N+](=O)[O-])cc3)o2)SC1=S` (library stock concentration (final ~1000-fold dilution): 10 mM), the “NF-kB SEAP reporter activity” value in the assay on RAW-Dual [2] (agonist: LPS (TLR4) 0.1 ug/mL) was determined as 0.807; in the assay with RAW-Dual [2] (setting [6]) it was 0.649; in the assay on RAW-Dual [2] (setting [7]) it was 0.104; in the assay with RAW-Dual [2] (setting [8]) it was 0.296.
The like results for `COc1ccc(-c2ccc3c(N4CCOCC4)nc(N4CC(C)OC(C)C4)nc3n2)cc1CO` (configuration not stated) (library stock concentration (final ~1000-fold dilution): 10 mM) were, in that order, 0.793, 0.836, 0.365 and 0.707.
For `COc1ccc(-c2ccc3c(N4CCOCC4)nc(N4CC(C)OC(C)C4)nc3n2)cc1CO` (configuration not stated), the figures for the “NF-kB SEAP reporter activity” value in the assay with RAW-Dual [1] (setting [4]) and in the assay on RAW-Dual [1] (setting [5]) were 0.91 and 0.935, respectively.
On to `O=c1n(CCCN2CCN(c3cccc(Cl)c3)CC2)nc2ccccn12` (library stock concentration (final ~1000-fold dilution): 10 mM), for which the “NF-kB SEAP reporter activity” value in the assay with RAW-Dual [2] (agonist: LPS (TLR4) 0.1 ug/mL) was 2.72; with RAW-Dual [2] (setting [6]), 1.65; in the assay on RAW-Dual [2] (setting [7]), 1.15; in the assay on RAW-Dual [2] (setting [8]) it was 1.22.
On to `Cl.O=c1n(CCCN2CCN(c3cccc(Cl)c3)CC2)nc2ccccn12`, for which the “NF-kB SEAP reporter activity” value is 1.05 with RAW-Dual [1] (library stock concentration (final ~1000-fold dilution): 2 mM, cytotoxicity flag (confluency mask): not cytotoxic, agonist: Imiquimod (TLR7) […]) and 1.08 with RAW-Dual [1] (library stock concentration (final ~1000-fold dilution): 2 mM, cytotoxicity flag (confluency mask): not cytotoxic, agonist: MPLA (TLR4) […]).
Regarding `O=c1n(CCCN2CCN(c3cccc(Cl)c3)CC2)nc2ccccn12`, the “NF-kB SEAP reporter activity” value with RAW-Dual [1] (setting [4]) worked out at 2.36; with RAW-Dual [1] (setting [5]), 2.42.
For `Cl.O=c1n(CCCN2CCN(c3cccc(Cl)c3)CC2)nc2ccccn12` (library stock concentration (final ~1000-fold dilution): 2 mM), the “NF-kB SEAP reporter activity” value with RAW-Dual [2] (agonist: LPS (TLR4) 0.1 ug/mL) amounted to 1.15; in the assay with RAW-Dual [2] (setting [6]), 1.04; in the assay on RAW-Dual [2] (setting [7]), 1.1; in the assay with RAW-Dual [2] (setting [8]) it was 1.37.
With `CCc1nn(CCCN2CCN(c3cccc(Cl)c3)CC2)c(=O)n1CCOc1ccccc1.Cl`, in the assay on RAW-Dual [1] (setting [5]), the “NF-kB SEAP reporter activity” value came to 0.878.
In the case of `CCc1nn(CCCN2CCN(c3cccc(Cl)c3)CC2)c(=O)n1CCOc1ccccc1.Cl` (library stock concentration (final ~1000-fold dilution): 10 mM), the “NF-kB SEAP reporter activity” value with RAW-Dual [2] (agonist: LPS (TLR4) 0.1 ug/mL) was 0.981; in the assay on RAW-Dual [2] (setting [6]), 0.799; in the assay with RAW-Dual [2] (setting [7]) it was 0.822; with RAW-Dual [2] (setting [8]), 0.646.
In the case of `COc1nc(N)nc2c1ncn2C1OC(CO)C(O)C1O` (configuration not stated) (library stock concentration (final ~1000-fold dilution): 10 mM), the “NF-kB SEAP reporter activity” value in the assay on RAW-Dual [2] (agonist: LPS (TLR4) 0.1 ug/mL) stood at 1.43; with RAW-Dual [2] (setting [6]) it was 0.996; in the assay on RAW-Dual [2] (setting [7]), 1.08; in the assay on RAW-Dual [2] (setting [8]) it was 1.23.
Take `COc1nc(N)nc2c1ncn2C1OC(CO)C(O)C1O` (configuration not stated): the “NF-kB SEAP reporter activity” value in the assay with RAW-Dual [1] (setting [4]) turned out to be 0.924; in the assay on RAW-Dual [1] (setting [5]) it was 0.994.
